PubChem BioAssay AID588765 (NMMLSC, 2011)
Several values for one entry are separate records, joined by “and”; a condition that tells them apart may be missing. Equal entries are not always repeated. Out of some 1,100 compounds screened, fewer than 10 were called active.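 The calls were made as follows: active = percent response below a set limit in fluorescence channel 1 and below 50% in channel 8; inactive = the rest.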 These entries were drawn from the full list.

Experiment: fluorescent artefacts in FAP flow readout – cell-based, FAP fluorogen, flow cytometry, cherry pick 1, artefact control for beta2AR agonist internalization project, confirmation (AID 588765);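 also: low percent response here flags compound autofluorescence meaning a false positive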
Conditions: Am2.2 cells, fluorescence counterscreen, at 10 µM, stronger effect = lower value; percent response FL8: measured here: FL8 channel fluorescence

Row | Compound | percent response FL1 | percent response FL8
1 | O=C1C(=O)N(CC2COc3ccccc3O2)c2ccccc21 (configuration not stated) | 108% (inactive) | 112%
2 | COc1ccc(-n2nc3c(N4CCC(C(=O)NCc5ccccc5)CC4)nnc(C)c3c2C)cc1 | 130% (inactive) | 115%
3 | CCCOc1ccc(C(=O)C(CCC(CNCC)C(=O)c2ccc(OCCC)cc2)CNCC)cc1 (configuration not stated) | 82.8% (inactive) | 76.7%
4 | O=C(NCCCn1ccnc1)C1CCCN(S(=O)(=O)c2cc(Cl)ccc2Cl)C1 (configuration not stated) | 8.86% (inactive) | 109%
5 | COc1cc(C#Cc2ccc3cc(CCCO)oc(=O)c3c2)cc(OC)c1 | 92.6% (inactive) | 102%
6 | CCCCCCCCCCOC(=O)Cn1c(COc2ccc(C)cc2)[n+](C)c2ccccc21 | 120% (inactive) | 113%
7 | CC(=O)c1ccc(NC(=O)c2ccc3c(Cl)c4c(nc3c2)CCCC4)cc1 | 52.7% (inactive) | 89.7%
8 | CCOC(=O)c1ccc(NC(=O)Cn2nnc(-c3ccc(C)cc3)n2)cc1 | 12.2% (inactive) and 8.97% (inactive) | 98.7% and 110%
9 | O=S(=O)(Nc1ccc2[nH]ncc2c1)c1ccccc1Cl | 86% (inactive) | 87.7%
10 | COc1ccc(C(CCNCc2ccccc2F)c2ccc(F)cc2)cc1 (configuration not stated) | 101% (inactive) | 110%
11 | Cc1cc(S(=O)(=O)N2CCOCC2)ccc1OCC(=O)Nc1cccc(C(F)(F)F)c1 | 97.5% (inactive) | 108%
12 | CC(CCc1ccccc1)NCC(O)c1cccc([N+](=O)[O-])c1 (configuration not stated) | 120% (inactive) | 128%
13 | CCOc1ccc(NC(=O)COc2ccc(S(=O)(=O)N3CCCC3)cc2)cc1 | 109% (inactive) | 101%
14 | CCCN(CCc1ccccc1)C1CCc2c(O)cccc2C1 (configuration not stated) | 103% (inactive) | 98.5%
15 | Oc1ccc(N=Cc2sc3ccccc3c2Cl)cc1 | 99.5% (inactive) | 93.9%
16 | O=C(Nc1ccc2c(c1)OCCO2)C(c1ccc(F)cc1)N1CCCCC1 (configuration not stated) | 114% (inactive) | 111%
17 | CSc1ccc(CCNC(=O)C2CCN(c3nnc(-n4cccc4)s3)CC2)cc1 | 45.7% (inactive) | 94.2%
18 | N#Cc1cccc(NC(=O)COC(=O)c2ccccc2C(=O)c2ccc(Cl)c([N+](=O)[O-])c2)c1 | 100% (inactive) | 89%

Row | Compound | percent response FL1 | percent response FL8
19 | CC(=O)Nc1ccc(CN2CCC(Oc3ccc(C(=O)N4CCCC4)cc3)CC2)cc1 | 109% (inactive) | 109%
20 | COc1ccc(S(=O)(=O)N2CCCC(C(=O)Nc3ccc(NC(=O)c4ccccn4)cc3)C2)cc1 (configuration not stated) | 45.3% (inactive) | 95.6%
21 | CC(=O)Nc1ccc(Nc2c3ccccc3nc3ccccc23)cc1 | 68.8% (inactive) | 126%
22 | C=CCNC(=S)N/N=C/c1ccc(C)s1 | 100% (inactive) | 93.3%
23 | CCN1CCC2(CC1)N=C(c1ccc(F)cc1)C(=S)N2C(=O)c1ccc(C)cc1 | 98.4% (inactive) | 96.3%
24 | Cc1ccc(Cl)cc1NC(=O)CN1CCN(S(=O)(=O)N2CCOCC2)CC1 | 99.8% (inactive) | 93.1%
25 | CSc1ccc(CNC(=O)c2ccc(NC(=O)C3=CSCCO3)cc2)cc1 | 16.2% (inactive) | 99.4%
26 | Cc1ccc(Sc2cc(N3CCOCC3)nc(-c3ccccc3)n2)cc1 | 29.8% (inactive) | 111%
27 | COc1ccc(OC)c(NC(=O)c2sc3nc(C)cc(C)c3c2N)c1 | 45.6% (inactive) | 111%
28 | CC(=O)c1cccc(NC(=O)COc2ccc(S(=O)(=O)N3CCOCC3)cc2)c1 | 112% (inactive) | 104%
29 | CCOc1ccccc1N1C(=O)CC(Sc2nccc(C)n2)C1=O (configuration not stated) | 100% (inactive) | 97.2%
30 | O=C(C1CCN(c2nnc(-n3cccc3)s2)CC1)N1CCc2ccccc2C1 | 128% (inactive) | 104%
31 | COc1ccc2c(c1OC)C(=O)OC2Nc1nc(-c2ccccc2)cs1 (configuration not stated) | 104% (inactive) | 92.1%
32 | OC(CNCc1ccc(Cl)c(Cl)c1)c1ccccc1 (configuration not stated) | 106% (inactive) | 113%
33 | COc1ccc(OC)c(S(=O)(=O)N(C)CC(=O)N2CCN(c3ccccc3)CC2)c1 | 95.4% (inactive) and 98.5% (inactive) | 99.7% and 105%
34 | CCOc1ccccc1NC(=O)COc1ccc(S(=O)(=O)N2CCCC2)cc1 | 110% (inactive) | 107%
35 | COc1ccc(-c2ccnc(SCC(=O)N3CCOCC3)n2)cc1 | 103% (inactive) | 100%
36 | Cc1ccc(OCC(=O)Nc2ccc(-c3nc4ncccc4o3)cc2)cc1 | 13.3% (inactive) and 14.1% (inactive) | 113% and 112%
